Experimental data published in publication PMC5540273 (PLoS ONE, 2017).

Tests used:
Details in all cases: concentration: 1 μM,replicates: in singlicate; n = 1
[1] = test system: TYK2(JH2domain-pseudokinase)
TYRO3 = test system: TYRO3
ULK1 = test system: ULK1
ULK2 = test system: ULK2
ULK3 = test system: ULK3
VEGFR2 = test system: T1, VEGFR2
T1 construct: gene KDR

VPS34 = test system: T2, VPS34
T2 construct: gene PIK3C3

VRK2 = test system: VRK2
WEE1 = test system: WEE1
WEE2 = test system: WEE2
WNK1 = test system: WNK1
WNK2 = test system: WNK2
WNK3 = test system: WNK3
WNK4 = test system: WNK4
YANK1 = test system: T3, YANK1
T3 construct: gene STK32A

YANK2 = test system: T4, YANK2
T4 construct: gene STK32B

YANK3 = test system: T5, YANK3
T5 construct: gene STK32C

YES = test system: T6, YES
T6 construct: gene YES1

YSK1 = test system: T7, YSK1
T7 construct: gene STK25

YSK4 = test system: T8, YSK4
T8 construct: gene MAP3K19
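Note: KINOMEscan kinase panel screen.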

Structure (SMILES) | %Inh [1] | %Inh (TYRO3) | %Inh (ULK1) | %Inh (ULK2) | %Inh (ULK3) | %Inh (VEGFR2) | %Inh (VPS34) | %Inh (VRK2) | %Inh (WEE1) | %Inh (WEE2) | %Inh (WNK1) | %Inh (WNK2) | %Inh (WNK3) | %Inh (WNK4) | %Inh (YANK1) | %Inh (YANK2) | %Inh (YANK3) | %Inh (YES) | %Inh (YSK1) | %Inh (YSK4)
C[C@@H]1CCN(C(=O)N2CCCC2)C[C@@H]1N(C)c1ncnc2[nH]ccc12 | 0% | 0% | 36% | 46% | 70% | 49% | 0% | 0% | 0% | 0% | 6% | 45% | 0% | 0% | 15% | 0% | 0% | 0% | 0% | 82%
CN(c1cccc(CNc2nc(Nc3ccc4c(c3)CC(=O)N4)ncc2C(F)(F)F)c1)S(C)(=O)=O | 0% | 0% | 72% | 45% | 40% | 37% | 0% | 12% | 0% | 0% | 0% | 0% | 0% | 0% | 0% | 0% | 0% | 3% | 0% | 96.8%
Cn1ccc2ncnc(Oc3ccc(NC(=O)Nc4cnn(C(C)(C)C)c4)c(Cl)c3)c21 | 3% | 0% | 0% | 7% | 0% | 99.1% | 16% | 0% | 0% | 5% | 62% | 0% | 0% | 3% | 1% | 11% | 9% | 0% | 8% | 34%
Cl.Nc1n[nH]c2cc(-c3ccccn3)ccc12 [GSK2189892] | 0% | 0% | 50% | 47% | 0% | 0% | 10% | 0% | 4% | 0% | 0% | 5% | 0% | 0% | 2% | 0% | 0% | 7% | 8% | 5%
Cn1cc(-c2cccc3c(N)c(C(N)=O)nnc23)cn1 | 80% | 0% | 23% | 14% | 21% | 13% | 46% | 1% | 3% | 18% | 11% | 0% | 0% | 0% | 30% | 0% | 0% | 0% | 5% | 94.4%
c1ccc(Oc2ccc(Nc3ccnc4ccc(-c5ccccn5)cc34)cc2)cc1 [GW407034] | 15% | 0% | 49% | 0% | 5% | 0% | 0% | 0% | 15% | 0% | 20% | 25% | 20% | 51% | 12% | 0% | 30% | 55% | 0% | 7%
O=C(NCC1CC1)c1ccc(-c2cc(C(=O)NC3CC3)ccc2F)cc1 [GW810445] | 2% | 0% | 1% | 0% | 3% | 0% | 16% | 19% | 0% | 0% | 0% | 24% | 11% | 10% | 0% | 0% | 0% | 0% | 3% | 6%
CC(C)c1nc(-c2cccc(NS(=O)(=O)c3ccccc3)c2)c(-c2ccnc(Nc3ccc4c(c3)CN(C)CC4)n2)s1 [GSK1649598] | 28% | 79% | 42% | 67% | 48% | 90.1% | 0% | 0% | 0% | 0% | 8% | 0% | 12% | 0% | 20% | 28% | 11% | 99.7% | 56% | 55%
O=C(Nc1ccc(Oc2ccc3nc(NC(=O)C4CC4)cn3n2)c(F)c1)c1cccn(-c2ccccc2)c1=O | 0% | 74% | 0% | 0% | 0% | 98.2% | 44% | 0% | 14% | 0% | 0% | 0% | 0% | 0% | 0% | 0% | 37% | 45% | 0% | 0%
Cc1cccc(-c2nc(Nc3ccncc3)c3sccc3n2)n1 [GW869641] | 75% | 0% | 43% | 29% | 45% | 35% | 32% | 39% | 20% | 11% | 27% | 0% | 21% | 17% | 20% | 14% | 0% | 0% | 0% | 41%
CNC(=O)c1ccccc1Nc1nc(Nc2cccc(CS(C)(=O)=O)c2)ncc1C.O=CO [GSK1520489] | 98.9% | 72% | 98.6% | 65% | 99.9% | 96.3% | 77% | 36% | 98.1% | 99.9% | 9% | 79% | 65% | 29% | 44% | 0% | 0% | 99.8% | 45% | 99.8%
Cn1ccc2ncnc(Oc3ccc(NC(=O)Nc4cccc(C(F)(F)F)c4)c(F)c3)c21 | 0% | 3% | 0% | 0% | 0% | 99.1% | 0% | 0% | 43% | 0% | 0% | 0% | 0% | 7% | 0% | 0% | 1% | 0% | 0% | 68%
COc1cc(Nc2nccc(N3CCC(NC(=O)c4cccc(C#N)c4)C3)n2)cc(OC)c1OC (stereo not shown) [GSK1379751] | 55% | 0% | 12% | 0% | 96.7% | 0% | 0% | 0% | 0% | 0% | 13% | 19% | 37% | 39% | 0% | 0% | 0% | 20% | 3% | 39%
C[C@@H](Oc1cc(-n2cnc3cc(-c4cnn(C)c4)ccc32)sc1C(N)=O)c1ccccc1Cl [GSK580432] | 0% | 11% | 14% | 10% | 11% | 61% | 74% | 0% | 26% | 5% | 62% | 91.4% | 97.4% | 33% | 25% | 0% | 13% | 73% | 31% | 97.8%
Cn1ccc2ncnc(Oc3ccc(NC(=O)Nc4ccnc(C(F)(F)F)c4)c(Cl)c3)c21 | 0% | 0% | 0% | 0% | 0% | 98.5% | 0% | 0% | 0% | 30% | 0% | 0% | 0% | 0% | 0% | 0% | 0% | 0% | 0% | 14%
Cc1ccc2c(-c3ccnc(Nc4ccc(C(F)(F)F)cc4)n3)cnn2n1 [GW819776] | 69% | 0% | 0% | 0% | 21% | 0% | 48% | 31% | 6% | 0% | 3% | 0% | 0% | 0% | 0% | 0% | 0% | 0% | 0% | 43%
COc1cccc(OC)c1C(=O)Nc1cccc(-c2nn3ccccc3c2-c2ccnc(Nc3cccc(F)c3)n2)c1 [GSK361065] | 0% | 79% | 0% | 13% | 0% | 18% | 0% | 0% | 9% | 12% | 0% | 0% | 0% | 0% | 0% | 11% | 0% | 36% | 1% | 0%
Cc1cccc2c(-c3ccncc3)c(-c3ccc(F)cc3)nn12.Cl [GW461487] | 0% | 0% | 0% | 0% | 1% | 0% | 18% | 0% | 8% | 11% | 0% | 0% | 13% | 0% | 27% | 8% | 22% | 11% | 11% | 0%
O=C1NCCc2[nH]c(-c3ccncc3)cc21 | 41% | 0% | 25% | 32% | 18% | 25% | 25% | 19% | 13% | 0% | 0% | 26% | 0% | 22% | 0% | 0% | 6% | 0% | 0% | 99.4%
COc1cccc(C2=C(Nc3cccc(Cl)c3)C(=O)NC2=O)c1 [SB-341556] | 46% | 21% | 42% | 7% | 12% | 0% | 0% | 0% | 5% | 0% | 20% | 29% | 19% | 0% | 5% | 0% | 11% | 17% | 0% | 38%
